Laboratory results: PubChem BioAssay (EPA / NIEHS)
Values joined by “and” are separate entries in the source; they are usually repeats but may differ in a detail not shown here. Equal entries are not always repeated. Results filed as inconclusive are left out. A structure can be active in one record and inactive in another. Active and inactive are the calls of the source. The calls were made as follows: active = hit-call score of the fitted dose curve at least 0.9, where 1 is the maximum; inconclusive = response in the unintended direction; inactive = score below 0.9.

Legend:
[1] = Tanguay_ZF_120hpf_ActivityScore_legacy: (Legacy) Oregon State University Tanguay Lab 120 Hour Post-fertilization zebrafish Assay Score for Activity (AID 2283742);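 as to AC50: dechorionated Tropical 5D wild-type zebrafish embryos held singly per well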
Procedure, shortened: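 Binary scoring of mortality and morphology by brightfield at 24 and 120 hpf, summarised into one activity score from 18 components relative to DMSO. Wild-type Tropical 5D zebrafish, chorion removed at 4 hpf, static exposure 6–120 hpf, 28 °C.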

[2] = target: Luciferin 4-monooxygenase (Photinus pyralis) (UniProt P08659); test: CCTE_Simmons_QuantiLum_inhib_2: CCTE's Firefly Luciferase Inhibition Assay, Simmons Lab (AID 2283767)
Procedure, shortened: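 Cell-free QuantiLum luciferase, 5 ng/well; compounds 5 nM–87.5 uM final, 8 conc, 0.5% DMSO; 30 min, 37C, dark. Detection reagent (150 uM D-luciferin, 147 uM dATP, CoA, DTT, pH 7.8 final) injected per well, kinetic luminescence. Triplicate biological replicates.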

[3] = ACEA_AR_agonist_AUC_viability: ACEA Biosciences xCELLigence Real-Time Cell Analysis on Androgen Receptor Agonism for Viability (AID 2283775);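 as to AC50: viability read 80 hours after compound addition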
Procedure, shortened: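 Viability endpoint from xCELLigence impedance in 22Rv1 prostate cells at 80 h. Eight-point series, 100 uM maximum final.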

[4] = ACEA_AR_antagonist_AUC_viability: ACEA Biosciences xCELLigence Real-Time Cell Analysis on Androgen Receptor Antagonism for Viability (AID 2283776);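 also: 22Rv1 human prostate cancer cells growing on impedance electrode plates; area under impedance growth curve at 80 h after dosing as viability; hits lower the growth signal relative to DMSO meaning cytotoxicity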
Procedure, shortened: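 Viability endpoint from label-free cell-index monitoring: 22Rv1 cultures treated with an eight-point 1:4 dilution series starting at 100 uM final, AUC at 80 h fitted against DMSO.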

[5] = test system: zebrafish Androgen Receptor (AR), gene 100005148; test: ATG_zfAR_XSP1: Attagene TRANS-FACTORIAL Multi-Species (XSP1) HepG2 Assay for zebrafish Androgen Receptor (AR) (AID 2283771)
Procedure, shortened: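 Gain-of-signal versus DMSO was measured as reporter transcripts quantified by RT-PCR, fluorescent labelling and capillary electrophoresis after 24 h chemical exposure. The cells were HepG2 expressing a chimeric zebrafish AR-GAL4, co-stimulated with 3 nM 6-alpha-fluorotestosterone.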

[6] = target: zebrafish Estrogen Receptor (ESR1), esr1 (gene 259252) (UniProt P57717); test: ATG_zfER1_XSP1: Attagene TRANS-FACTORIAL Multi-Species (XSP1) HepG2 Assay for zebrafish Estrogen Receptor (ESR1) (AID 2283772)
Procedure, shortened: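 Transfect HepG2 with GAL4-UAS multi-reporter constructs; treat 24 h (medium carries 3 nM 6-alpha-fluorotestosterone); extract RNA, reverse-transcribe, PCR-amplify, FAM-label, digest with HpaI; resolve by capillary electrophoresis and compare against DMSO baseline.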

[7] = test system: zebrafish Estrogen Receptor (ESR2B), gene 317733; test: ATG_zfER2b_XSP1: Attagene TRANS-FACTORIAL Multi-Species (XSP1) HepG2 Assay for zebrafish Estrogen Receptor (ESR2B) (AID 2283773)
Procedure, shortened: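 Medium contained 3 nM 6-alpha-fluorotestosterone. Reporter mRNA induction by exogenous zebrafish ER2b-Gal4 chimera was read 24 h post-dose in transiently transfected HepG2 cells, using RT-PCR, fluorescent labelling, HpaI digestion and capillary electrophoresis.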

[8] = test system: frog Estrogen Receptor (ESR2), gene 100174814; test: ATG_frER2_XSP1: Attagene TRANS-FACTORIAL Multi-Species (XSP1) HepG2 Assay for frog Estrogen Receptor (ESR2) (AID 2283774)
Procedure, shortened: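 Reporter mRNA from a multiplexed TRANS system, measured by RT-PCR with fluorescent labelling and capillary electrophoresis, 24 hours after chemical exposure. Human HepG2 liver cells carried exogenous frog ER-Gal4 chimera; medium included 3 nM 6-alpha-fluorotestosterone; increases versus DMSO analysed.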

[9] = test system: frog Estrogen Receptor (ESR1), gene 398734; test: ATG_frER1_XSP1: Attagene TRANS-FACTORIAL Multi-Species (XSP1) HepG2 Assay for frog Estrogen Receptor (ESR1) (AID 2283777)
Procedure, shortened: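 HepG2 cells transiently transfected with GAL4-UAS reporter units and frog ER–Gal4 chimera were dosed for 24 h with 3 nM 6-alpha-fluorotestosterone present. Reporter mRNA was measured by RT-PCR and capillary electrophoresis; gain of signal fitted versus DMSO.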

[10] = test system: zebrafish Estrogen Receptor (ESR2A), gene 317734; test: ATG_zfER2a_XSP1: Attagene TRANS-FACTORIAL Multi-Species (XSP1) HepG2 Assay for zebrafish Estrogen Receptor (ESR2A) (AID 2283778)
Procedure, shortened: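 Reporter transcripts were quantified by RT-PCR, 6-FAM labelling, HpaI digestion and capillary electrophoresis after 24 h dosing. The cells were HepG2 transiently carrying a zebrafish ER2a–Gal4 construct plus multiplexed UAS reporters; medium contained 3 nM 6-alpha-fluorotestosterone.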

[11] = target: chicken Estrogen Receptor (ESR1), ESR1 (gene 396099) (UniProt P06212); test: ATG_chERa_XSP1: Attagene TRANS-FACTORIAL Multi-Species (XSP1) HepG2 Assay for chicken Estrogen Receptor (ESR1) (AID 2283779)
Procedure, shortened: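 Trans-activation of an exogenous chicken ERα–Gal4 chimera read as reporter transcript (RT-PCR, fluorescent labeling, capillary electrophoresis) after 24 h compound exposure of transfected HepG2; medium held 3 nM 6-alpha-fluorotestosterone. Positive-direction fit against DMSO.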

[12] = target: Estrogen receptor (Homo sapiens) (UniProt P03372); test: ATG_hERa_XSP1: Attagene TRANS-FACTORIAL Multi-Species (XSP1) HepG2 Assay for human Estrogen Receptor (ESR1) (AID 2283780)
Procedure, shortened: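 Reporter transcripts from multiplexed GAL4-UAS units driven by NR-Gal4 chimeras in transiently transfected HepG2 were measured by RT-PCR with capillary electrophoresis 24 h post-dose, with 3 nM 6-alpha-fluorotestosterone present; gain-of-signal relative to DMSO.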

[13] = test system: turtle Estrogen Receptor (ESR1), gene 101933533; test: ATG_trERa_XSP1: Attagene TRANS-FACTORIAL Multi-Species (XSP1) HepG2 Assay for turtle Estrogen Receptor (ESR1) (AID 2283781)
Procedure, shortened: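 Transactivation measured 24 h post-dose as reporter mRNA (RT-PCR, fluorescent capillary electrophoresis) from an NR-Gal4 turtle ER construct in HepG2. Medium included 3 nM 6-alpha-fluorotestosterone; increase over DMSO fitted.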

[14] = test system: Thyroperoxidase (TPO), gene 445522; test: CCTE_Simmons_GUA_TPO: CCTE's Guaiacol Assay for Thyroperoxidase (TPO) Inhibition, Simmons Lab (AID 2283750)
Procedure, shortened: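 Porcine thyroid microsomes (25 ug) in 200mM potassium phosphate, preincubated 30 s at 37C with compound (8 concentrations, 5 nM–87.5 uM) and 35mM guaiacol; 1mM H2O2 starts reaction. Absorbance change at 450nm over first 80 s; loss of signal versus DMSO, three replicates.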

[15] = test system: chicken Androgen Receptor (AR), gene 422165; test: ATG_chAR_XSP1: Attagene TRANS-FACTORIAL Multi-Species (XSP1) HepG2 Assay for chicken Androgen Receptor (AR) (AID 2283768)
Procedure, shortened: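 Reporter mRNA read by RT-PCR with fluorescent labelling and capillary electrophoresis 24 h after chemical dosing of transiently transfected HepG2 cells. Chicken AR-Gal4 chimera, partially stimulated with 3 nM 6-alpha-fluorotestosterone; activity fitted upward relative to DMSO.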

[16] = test system: frog Androgen Receptor (AR), gene 399456; test: ATG_frAR_XSP1: Attagene TRANS-FACTORIAL Multi-Species (XSP1) HepG2 Assay for frog Androgen Receptor (AR) (AID 2283770)

Measured: AC50

Sequence of zebrafish Estrogen Receptor (ESR1), esr1 (gene 259252) (P57717 whole entry, looked up, the tested form may be a part): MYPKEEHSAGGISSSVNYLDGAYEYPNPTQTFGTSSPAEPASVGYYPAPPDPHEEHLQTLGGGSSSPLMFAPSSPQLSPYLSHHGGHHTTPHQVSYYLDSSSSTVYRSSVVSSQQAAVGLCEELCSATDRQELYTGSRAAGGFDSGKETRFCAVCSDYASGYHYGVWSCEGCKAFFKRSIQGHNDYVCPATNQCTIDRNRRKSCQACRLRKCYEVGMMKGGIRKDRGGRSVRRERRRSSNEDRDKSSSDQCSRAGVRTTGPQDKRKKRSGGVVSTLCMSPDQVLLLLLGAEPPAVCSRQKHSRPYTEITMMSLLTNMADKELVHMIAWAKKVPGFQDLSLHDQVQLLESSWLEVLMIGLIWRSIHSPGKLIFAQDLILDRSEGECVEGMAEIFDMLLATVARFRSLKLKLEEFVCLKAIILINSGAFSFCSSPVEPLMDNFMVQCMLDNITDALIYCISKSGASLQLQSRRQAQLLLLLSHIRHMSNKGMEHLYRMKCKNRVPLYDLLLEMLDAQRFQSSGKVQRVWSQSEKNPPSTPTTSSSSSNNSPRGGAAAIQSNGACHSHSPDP
Sequence of Luciferin 4-monooxygenase (Photinus pyralis) (P08659 whole entry, looked up): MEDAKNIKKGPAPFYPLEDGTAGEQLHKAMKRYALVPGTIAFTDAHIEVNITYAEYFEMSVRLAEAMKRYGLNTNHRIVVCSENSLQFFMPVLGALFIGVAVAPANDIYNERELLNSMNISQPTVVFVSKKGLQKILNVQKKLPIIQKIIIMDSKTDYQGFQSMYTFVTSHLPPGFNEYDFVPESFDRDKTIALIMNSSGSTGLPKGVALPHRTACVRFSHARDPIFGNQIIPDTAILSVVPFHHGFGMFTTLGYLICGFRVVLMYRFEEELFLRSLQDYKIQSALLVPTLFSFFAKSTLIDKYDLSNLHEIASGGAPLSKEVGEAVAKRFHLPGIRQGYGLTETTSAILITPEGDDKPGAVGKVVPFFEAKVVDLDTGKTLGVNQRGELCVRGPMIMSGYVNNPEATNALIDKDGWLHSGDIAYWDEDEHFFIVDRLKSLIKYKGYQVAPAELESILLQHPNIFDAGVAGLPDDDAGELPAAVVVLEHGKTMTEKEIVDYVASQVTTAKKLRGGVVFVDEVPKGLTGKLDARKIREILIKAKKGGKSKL
Sequence of Estrogen receptor (Homo sapiens) (P03372 whole entry, looked up, the tested form may be a part): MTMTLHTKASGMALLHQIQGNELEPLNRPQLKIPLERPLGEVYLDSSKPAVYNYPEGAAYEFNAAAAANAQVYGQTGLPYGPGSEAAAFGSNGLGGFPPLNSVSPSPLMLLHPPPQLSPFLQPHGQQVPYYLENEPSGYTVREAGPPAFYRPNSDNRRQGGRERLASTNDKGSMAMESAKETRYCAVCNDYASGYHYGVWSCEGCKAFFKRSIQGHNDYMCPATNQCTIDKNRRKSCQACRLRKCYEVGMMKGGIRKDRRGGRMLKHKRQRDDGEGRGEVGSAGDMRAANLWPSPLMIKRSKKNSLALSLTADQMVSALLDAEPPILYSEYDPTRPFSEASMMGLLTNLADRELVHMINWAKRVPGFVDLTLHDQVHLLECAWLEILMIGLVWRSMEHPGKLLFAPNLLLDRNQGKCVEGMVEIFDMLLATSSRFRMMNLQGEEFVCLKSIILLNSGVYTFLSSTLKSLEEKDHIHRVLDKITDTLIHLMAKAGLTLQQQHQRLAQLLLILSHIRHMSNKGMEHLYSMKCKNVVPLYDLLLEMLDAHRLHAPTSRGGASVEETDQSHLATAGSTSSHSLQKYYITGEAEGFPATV
Sequence of chicken Estrogen Receptor (ESR1), ESR1 (gene 396099) (P06212 whole entry, looked up, the tested form may be a part): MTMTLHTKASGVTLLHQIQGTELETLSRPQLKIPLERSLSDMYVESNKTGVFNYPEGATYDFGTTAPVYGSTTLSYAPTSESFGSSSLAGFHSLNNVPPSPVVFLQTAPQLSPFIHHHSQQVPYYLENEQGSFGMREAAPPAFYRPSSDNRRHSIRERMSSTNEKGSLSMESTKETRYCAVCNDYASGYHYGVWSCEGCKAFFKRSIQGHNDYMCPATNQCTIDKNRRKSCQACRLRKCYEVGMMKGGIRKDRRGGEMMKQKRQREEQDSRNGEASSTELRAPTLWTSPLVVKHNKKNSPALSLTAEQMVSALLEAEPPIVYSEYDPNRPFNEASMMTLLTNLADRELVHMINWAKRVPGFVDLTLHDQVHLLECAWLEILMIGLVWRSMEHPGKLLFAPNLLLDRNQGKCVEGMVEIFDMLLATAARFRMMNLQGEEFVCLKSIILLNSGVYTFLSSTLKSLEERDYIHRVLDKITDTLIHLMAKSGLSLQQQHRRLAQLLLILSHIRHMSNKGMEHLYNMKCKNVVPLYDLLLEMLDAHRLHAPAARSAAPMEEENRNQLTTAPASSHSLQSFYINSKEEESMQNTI

Clc1ccc(C(Cl)(Cl)Cl)cc1
inactive: [1] | [2] | [3] | [4]

ClC(Cl)=C(c1ccc(Cl)cc1)c1ccc(Cl)cc1
inactive: [1] | [5] | [6] | [9] | [11]
active: [7] 5920 nM | [8] 3830 nM | [3] 29.6 µM | [4] 21.4 µM | [10] 10000 nM | [12] 4.53 µM | [13] 5500 nM

Cc1ccc(O)c(C)c1
inactive: [1] | [2] | [3] | [4]

CCCCCCCCCc1ccc(O)cc1
inactive: [1] | [2]
active: [3] 22.9 µM | [4] 19.1 µM

O=C(O)C(F)(F)C(F)(F)C(F)(F)C(F)(F)C(F)(F)C(F)(F)C(F)(F)C(F)(F)C(F)(F)F
inactive: [1] | [2]
active: [3] 71.7 µM | [4] 67.3 µM

CCNc1nc(NC(C)C)nc(SC)n1
active: [1] 76.9 µM
inactive: [3] | [4]

CCCCCCCCOC(=O)c1ccccc1C(=O)OCCCCCCCC
inactive: [1] | [2] | [3] | [4]

CCC(C)(c1ccc(O)cc1)c1ccc(O)cc1
inactive: [2]
active: [1] 49.3 µM | [14] 189 µM | [3] 50 µM | [4] 42.4 µM

C[C@]12CCC(=O)C=C1CC[C@@H]1[C@@H]2CC[C@@]2(C)[C@H]1CC[C@]2(C)O
active: [15] 0.000449 µM | [16] 0.0038 µM | [5] 0.000293 µM | [6] 0.0396 µM | [7] 5.69 nM | [8] 17.3 nM | [9] 2.97 nM | [10] 2.72 nM | [11] 1.61 nM | [12] 0.00117 µM | [13] 1.76 nM
inactive: [1]

CC(C)C(=O)OCC(C)(C)C(OC(=O)C(C)C)C(C)C (configuration not stated)
active: [1] 27.2 µM | [3] 75 µM | [4] 90.1 µM

COS(=O)(=O)OC
inactive: [1] | [2] | [3] | [4]

O=C(O)C(F)(F)C(F)(F)C(F)(F)C(F)(F)C(F)(F)C(F)(F)C(F)(F)C(F)(F)F
inactive: [1] | [2]
active: [3] 74.2 µM | [4] 72 µM

Cc1ccccc1[N+](=O)[O-]
inactive: [1]

Cc1cc(O)ccc1Cl
inactive: [1] | [3] | [4]

CCOP(=S)(OCC)SCSC(C)(C)C
active: [3] 82.5 µM | [4] 59.6 µM
inactive: [1]

Oc1c(Cl)c(Cl)c(Cl)c(Cl)c1Cl
inactive: [2]
active: [1] 1.03 µM | [3] 15.2 µM | [4] 29.5 µM

O=C(NC(=O)c1c(F)cccc1F)Nc1cc(Cl)c(OC(F)(F)C(F)F)c(Cl)c1
inactive: [1] | [2]
active: [3] 50 µM | [4] 42.2 µM

Clc1ccc(C(c2ccccc2Cl)C(Cl)(Cl)Cl)cc1 (configuration not stated)
inactive: [1] | [5]
active: [6] 2.48 µM | [7] 752 nM | [8] 674 nM | [3] 8.75 µM | [4] 12.8 µM | [9] 389 nM | [10] 679 nM | [11] 291 nM | [13] 713 nM

CC#Cc1cc(C)nc(Nc2ccccc2)n1
inactive: [1]

Cc1cccc(C)c1N
inactive: [1] | [3]

N#Cc1ccc(N(CC(N)=O)CC(F)(F)F)cc1C(F)(F)F
inactive: [1]

O=NN(c1ccccc1)c1ccccc1
inactive: [1] | [3] | [4]

C[C@]12CCC(=O)C=C1CC[C@@H]1[C@@H]2CC[C@]2(C)C(=O)CC[C@@H]12
active: [1] 67.7 µM | [15] 0.0535 µM | [6] 1.14 µM | [7] 15.4 nM and 14.6 nM | [8] 69 nM and 15.3 nM | [9] 13 nM and 15.4 nM | [10] 17.5 nM and 13.2 nM | [11] 6.69 nM and 4.53 nM | [12] 0.00335 µM | [13] 4.61 nM and 4.8 nM
inactive: [2] | [15] | [5] | [6]

CCC(=O)O[C@H]1CC[C@H]2[C@@H]3CCC4=CC(=O)CC[C@]4(C)[C@H]3CC[C@]12C
inactive: [1] | [2]

c1cc2ccc3cccc4ccc(c1)c2c34
inactive: [1] | [3]
active: [4] 21.4 µM

CC(C)(c1ccccc1)c1ccc(O)cc1
active: [1] 27 µM | [6] 1.67 µM | [7] 882 nM | [8] 525 nM | [3] 12.1 µM | [4] 13.3 µM | [9] 232 nM | [11] 1980 nM | [12] 0.3 µM | [13] 412 nM
inactive: [2] | [5] | [10]

Cc1ccccc1CO[C@@H]1C[C@@]2(C(C)C)CC[C@]1(C)O2
active: [3] 76.7 µM | [4] 63.6 µM
inactive: [1] | [2]
